In PubChem BioAssay (EPA / NIEHS):
The source holds several records for some structures; these can differ, active in one and inactive in another. Calls of active or inactive are those of the source. Rule for the calls: active = hit-call score of the fitted dose curve at least 0.9, where 1 is the maximum; inactive = score below 0.9.

Each compound was assayed against Transcription factor E2F1 (Homo sapiens) (UniProt Q01094) (assay: ATG_E2F_CIS: Attagene CIS-FACTORIAL HepG2 Assay for human E2F Transcription Factor 1 (AID 2282935)). Conditions: HepG2 Attagene cis-reporter, E2F reporter RNA transcripts; actives raise or lower the signal.
Chain of Transcription factor E2F1 (Homo sapiens) (Q01094 whole entry, looked up): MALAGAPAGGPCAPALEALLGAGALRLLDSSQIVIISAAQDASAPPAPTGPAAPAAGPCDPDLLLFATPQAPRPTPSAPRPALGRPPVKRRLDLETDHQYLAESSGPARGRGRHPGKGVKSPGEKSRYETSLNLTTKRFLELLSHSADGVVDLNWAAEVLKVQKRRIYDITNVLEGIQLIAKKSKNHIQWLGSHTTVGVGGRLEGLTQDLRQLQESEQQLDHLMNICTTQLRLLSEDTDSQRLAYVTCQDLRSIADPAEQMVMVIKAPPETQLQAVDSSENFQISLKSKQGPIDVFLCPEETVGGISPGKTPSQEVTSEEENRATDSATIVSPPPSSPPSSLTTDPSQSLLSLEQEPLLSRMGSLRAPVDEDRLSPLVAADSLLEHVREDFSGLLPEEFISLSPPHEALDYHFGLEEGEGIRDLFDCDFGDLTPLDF
Protocol: ATG_CIS is a cell-based, multiplexed-readout assay that uses HepG2, a human liver cell line, with measurements taken at 24 hours after chemical dosing in a 24-well plate.ATG_E2F_CIS is one of 52 assay component(s) measured or calculated from the ATG_CIS assay. It is designed to make measurements of mRNA induction, a form of inducible reporter, as detected with fluorescence intensity signals by Reverse transcription polymerase chain reaction (RT-PCR) and Capillary electrophoresis technology.Data from the assay component ATG_E2F_CIS was analyzed into 1 assay endpoint. This assay endpoint, ATG_E2F_CIS, was analyzed with bidirectional fitting relative to DMSO as the negative control and baseline of activity. Using a type of inducible reporter, measures of mRNA for gain or loss-of-signal activity can be used to understand the reporter gene at the transcription factor-level as they relate to the gene E2F1. Furthermore, this assay endpoint can be referred to as a primary readout, because this assay has produced multiple assay endpoints where this one serves a reporter gene function. To generalize the intended target to other relatable targets, this assay endpoint is annotated to the dna binding intended target family, where the subfamily is E2F transcription factor.
Human liver HepG2 cells are transiently transfected with multiple reporter transcription units (MRTUs) in 6-well plates using FuGene 6 reagent (Roche; 3 ml FuGene/1 mg DNA). The MRTU constructs are regulated by a cis-regulating element (promoter). […] A major difference between the CIS and TRANS system is that in CIS activities of endogenous TFs are measured, whereas the TRANS assay evaluates changes in activities of exogenous, chimeric NR-Gal4 proteins. […] At the end of 24 hour incubation, total RNA was isolated using TriZol reagent (Invitrogen). The isolated RNA is then reverse-transcribed using oligo(dT) primer and Mo-MLV reverse transcriptase (Invitrogen) with DNAse I (Ambion) treatment for 30 min. The one-tenth of the produced cDNA was amplified by PCR using Taq DNA polymerase (Invitrogen) and two reporter sequence-specific primers. The PCR products were fluorescently labeled by primer extension with 6-arboxyfluorescein (6-FAM) 5'-labeled reporter sequence-specific primer (2 min at 95 C, 20 s at 68 C and 10 min at 72 C) and these products were digested with 5U of HpaI (New England Biolabs) for 2h at 37 C. The fragments were purified using Qiaquick PCR columns (Qiagen), analyzed on an ABI 3130xL genetic analyzer (Applied Biosystems) with peak positions identified by using a set of X-rhodamine (ROX)-labeled MapMarker1000 molecular weight standards (BioVentures). The raw capillary electrophoresis data was processed using Attagraph software (Attagene).

Row | SMILES | outcome | AC50
1 | Cc1cccc(N=Nc2ccc(N(C)C)cc2)c1 | inactive | –
2 | CC[N+](CC)(CC)CC | inactive | –
3 | Cc1cc(SCc2sc(-c3ccc(C(F)(F)F)c(F)c3)nc2C)ccc1OCC(=O)O | inactive | –
4 | C=CCc1ccccc1O | inactive | –
5 | NNCCO | inactive | –
6 | CCCCCCCCCCCCBr | inactive | –
7 | Brc1ccc(Oc2c(Br)cc(Br)cc2Br)c(Br)c1 | inactive | –
8 | CCOP(=S)(OCC)Oc1ccc(Cl)cc1Cl | inactive | –
9 | c1ccc(-c2cccc(-c3ccccc3)c2)cc1 | inactive | –
10 | O=C(CCl)NCO | inactive | –
11 | Cc1ccc(CCl)cc1 | inactive | –
12 | CC(=O)CN(CC(C)=O)N=O | inactive | –
13 | CC(c1ccc(O)cc1)c1ccc(O)cc1 | inactive | –
14 | Clc1cc(C(Cl)(Cl)Cl)cnc1Cl | – | 33.4 µM (active)
15 | O=S(=O)(C(Cl)(Cl)Cl)C(Cl)(Cl)Cl | – | 6.13 µM (active)
16 | BrCCCCBr | inactive | –
17 | CC(F)(F)CC(F)(F)F | inactive | –
18 | O=C/C(Cl)=C(/Cl)C(=O)O | inactive | –
19 | Oc1ccc(Cc2ccc(O)cc2)cc1 | inactive | –
20 | ClCCN1CCOCC1 | inactive | –

Row | SMILES | outcome | AC50
21 | COc1ccccc1N | inactive | –
22 | Nc1ccc(-c2ccccc2)cc1 | inactive | –
23 | OC(Cc1ccccc1Cl)(Cn1[nH]cnc1=S)C1(Cl)CC1 (stereo not given) | inactive | –
24 | CN(C)[C@@H]1C(=O)C(C(N)=O)=C(O)[C@@]2(O)C(=O)C3=C(O)c4c(O)ccc(Cl)c4[C@@](C)(O)[C@H]3C[C@@H]12 | inactive | –
25 | CS(=O)(=O)c1ccc(C(=O)C2C(=O)CCCC2=O)c(Cl)c1COCC(F)(F)F | inactive | –
26 | C=CC(=O)NC(C)(C)CC(C)=O | inactive | –
27 | CCCCCCCCCCCCc1cccc(S(=O)(=O)O)c1 | inactive | –
28 | CCCCCCCCBr | inactive | –
29 | O=S1(=O)OC(c2cc(Br)c(O)c(Br)c2)(c2cc(Br)c(O)c(Br)c2)c2ccccc21 | inactive | –
30 | O=c1oc2ccccc2c(O)c1C(CC(O)c1ccc(-c2ccc(Br)cc2)cc1)c1ccccc1 (stereo not given) | inactive | 40.6 µM (active)
31 | O=S(=O)(Oc1ccc(Cl)cc1)c1ccc(Cl)cc1 | inactive | –
32 | CC(C)[N+](=O)[O-] | inactive | –
33 | O=C(Nc1ccc(Br)cc1)c1cc(Br)cc(Br)c1O | inactive | –
34 | CCCSP(=S)(OCC)Oc1ccc(Cl)cc1Cl (stereo not given) | inactive | –
35 | CC(=Cc1ccccc1)[N+](=O)[O-] | – | 13.5 µM (active)
36 | COCCl | inactive | –
37 | NC(=O)CCl | inactive | –
38 | CC(C)CC(C)(c1ccc(O)cc1)c1ccc(O)cc1 | inactive | –
39 | CC1(C)[C@H](/C=C2\CCSC2=O)[C@@H]1C(=O)OCc1coc(Cc2ccccc2)c1 | inactive | –
